Only a selection was taken, and hits are over-represented in it overall.
IMPase Li cell: cell-permeable IMPase inhibitors with lithium potentiation | CHO-M1 cells, IP1 TR-FRET (IP-One), carbachol + lithium | Potency, µM (titrated, usually from 59.4 µM), most hits filed as inhibitors | 0.35% of 210,000 active | AID 1457;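 also: IP1 builds up when IMPase is blocked and the TR-FRET signal falls; nearly all actives have a fitted effect of over 50% in size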
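CHO cells stably expressing M1 receptor (2000/well, cultured 16–30 h) treated 30 min at 37C with compound plus low lithium. Cytosolic IP1 by TR-FRET (665/620 ratio and 620 channel) after 10 min lysis; AC50 by Hill fit.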
IMPase cell inh: IMPase inhibition in cells | inhibition (IP1 accumulation), % at 46.1 µM | P97697 | 120,000 tested, under 10 active | CHO-M1 cells, IP1 accumulation, HTRF TR-FRET ratio; active = well fitted curve in the direction sought with a large enough effect in the signal ratio, not every such curve was filed as active; inconclusive = small, poorly fitted or top-dose-only effect, or a change in a side signal; inactive = no such curve, though single readings can be large or run the other way; the % refers to the signal ratio;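 also: cells stimulated with carbachol in lithium chloride buffer; higher means more IMPase inhibition seen as more IP1 and lower FRET ratio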
Target sequence (P97697 whole entry, looked up): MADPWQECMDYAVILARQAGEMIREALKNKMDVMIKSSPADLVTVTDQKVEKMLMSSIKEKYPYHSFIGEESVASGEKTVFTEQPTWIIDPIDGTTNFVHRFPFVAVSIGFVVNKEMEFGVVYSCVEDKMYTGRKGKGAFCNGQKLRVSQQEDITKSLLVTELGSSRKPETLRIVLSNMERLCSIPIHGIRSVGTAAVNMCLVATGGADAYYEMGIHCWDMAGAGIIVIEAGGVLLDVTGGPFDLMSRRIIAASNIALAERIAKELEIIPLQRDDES
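CHO-M1 cells (CHO stably expressing M1 receptor), compound up to 46 uM final, stimulated with carbachol (50 uM as added) in buffer with 50mM LiCl, pH 7.4, 30 min at 37C. Cytosolic IP1 read by TR-FRET; AC50 from Hill fits.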
NPSR antag: antagonists of human neuropeptide S receptor cAMP signaling | CHO-NPSR cells, cAMP TR-FRET, antagonist mode | Potency, µM (doses to about 38.3 µM), most hits filed as inhibitors | 1% of 220,000 active; also: nearly all actives have a fitted effect of over 50% in size
Target sequence (Q6W5P4 whole entry, looked up): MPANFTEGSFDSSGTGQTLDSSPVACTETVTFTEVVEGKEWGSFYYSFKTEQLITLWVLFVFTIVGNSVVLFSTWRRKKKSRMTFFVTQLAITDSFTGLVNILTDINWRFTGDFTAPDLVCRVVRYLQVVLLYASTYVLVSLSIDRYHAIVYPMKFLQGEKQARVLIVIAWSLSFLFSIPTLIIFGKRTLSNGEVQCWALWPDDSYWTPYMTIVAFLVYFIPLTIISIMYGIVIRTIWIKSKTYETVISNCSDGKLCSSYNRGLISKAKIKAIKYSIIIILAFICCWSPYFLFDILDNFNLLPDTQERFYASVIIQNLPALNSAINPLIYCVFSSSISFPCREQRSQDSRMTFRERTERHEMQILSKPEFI
Of the large screens only hits and unclear results are named; the others gave an inactive call. Unless noted, calls follow the shape of the dose curve; as a rule, active = well fitted curve in the direction sought with a large enough effect; inconclusive = small, poorly fitted or top-dose-only effect, or another doubt; inactive = no such curve, though single readings can be large; an effect the other way counts as inactive or inconclusive.

O=C(CN1CCN(c2ccc(F)cc2)CC1)Nc1nnc(-c2ccccc2)s1	IMPase Li cell 11.2µM
Cc1noc(C)c1-c1cc(Nc2ccccc2)ncn1	none (no result: IMPase cell inh, NPSR antag)
NC(=O)CSc1ncnc2c1oc1ccccc12	IMPase Li cell 12.6µM, IMPase cell inh inconclusive, NPSR antag inconclusive
CC[n+]1c(/C=C/c2ccc(N(C)C)cc2)ccc2ccccc21	NPSR antag 5.01µM (no result: IMPase cell inh)
COc1ncc2nc(-c3ccc(F)cc3)c(=O)n(C)c2n1	none (no result: IMPase cell inh, NPSR antag)
Cc1cc(N)c2ccccc2n1	none (no result: IMPase cell inh)
CCOC(=O)c1cnc(-n2nc(C)cc2C)nc1Nc1ccc(C)cc1	NPSR antag 1.26µM
COc1ccccc1NC(=S)N(CCN1CCCCCC1)Cc1cccs1	none (no result: IMPase cell inh)
COc1cccc(-n2nnnc2S(C)(=O)=O)c1	NPSR antag 10µM
O=C(CSc1ncnc2c1oc1ccccc12)NCc1ccc(F)cc1	IMPase Li cell 25.1µM, NPSR antag inconclusive
O=C(CCn1c(=O)[nH]c2ccsc2c1=O)NCCc1ccc(Cl)cc1	none
CCOC(=O)c1ccc(NC(=O)C(=O)NCC2(c3ccc(OC)cc3)CCOCC2)cc1	none (no result: IMPase Li cell, IMPase cell inh)
Cc1ccc(N/C(N)=N/c2nc(C)cc(N3CCCCC3)n2)c(C)c1	NPSR antag 10µM (no result: IMPase cell inh)
Cc1ccc(-c2nc3cccnc3o2)cc1NC(=O)COc1ccc(C(C)(C)C)cc1	NPSR antag inconclusive
COc1ccc2c(c1)[N+](=O)C(/C(C)=N/NC(N)=S)=C(C)[N+]2=O	none (no result: IMPase cell inh, NPSR antag)
O=C1C(Cl)=C(N2CCC(C(=O)O)CC2)C(=O)c2ccccc21	none (no result: IMPase Li cell, IMPase cell inh)
CC(C)NC(=O)CN1CCC(c2ccccc2)C(O)C1 (centres undefined)	none (no result: IMPase cell inh)
Cc1ccc(-n2c(C)cc(C3=NNC(=NC4CC4)SC3)c2C)cc1C	NPSR antag 10µM
CC(=O)CCc1c(C)c2cccc(C)c2[nH]c1=O	none
CCSc1nnc(-c2ccccc2SC)o1	IMPase Li cell 11.2µM (no result: IMPase cell inh)
CN(C)C(=O)c1ccc(-c2nccc(-n3ccnc3)n2)cc1	none (no result: IMPase cell inh, NPSR antag)
CN1C=C/C(=C\c2cc[n+](C)c3ccccc23)c2ccccc21	NPSR antag 12.6µM (no result: IMPase cell inh)
O=CNc1ncn[nH]1	none (no result: IMPase cell inh, NPSR antag)
COCCCN1C(=O)C(=O)/C(=C(/O)c2ccc(OC)cc2C)C1c1cccnc1 (centres undefined)	IMPase Li cell inconclusive
CC(C)OC(=O)c1cccc(-c2ccc(C=O)o2)c1	none (no result: IMPase cell inh)
CC1(C)CC(=O)c2cc3c(N)c(C(=O)NCc4ccccc4)sc3nc2C1	none
C=CCSc1nc2ccccc2n1C(=O)/C=C/c1cc(OC)c(OC)c(OC)c1	NPSR antag 2.51µM
COC(=O)C1=C(C)N=c2s/c(=C/c3cccs3)c(=O)n2C1c1cccs1 (centres undefined)	none
CN1CCc2nc3sc(C(=O)NCc4ccccc4)c(N)c3cc2C1	NPSR antag 12.6µM (no result: IMPase cell inh)
O=C(COC(=O)c1c(F)cccc1F)c1ccc[nH]1	none (no result: IMPase Li cell, IMPase cell inh)
COc1cccc2c(=S)c(CCC(C)=O)c(C)[nH]c12	IMPase Li cell 10µM
COCCCN1C(=O)C(=O)/C(=C(/O)c2ccc(OCC(C)C)cc2)C1c1cccnc1 (centres undefined)	IMPase Li cell inconclusive
Cc1cc(N)c2ccccc2[n+]1CCCCCCCCCCCCCC[n+]1c(C)cc(N)c2ccccc21	NPSR antag 15.8µM
O=S(=O)(c1ccccc1)N1CCC2(CC1)CN(c1ccccn1)C2	none (no result: IMPase cell inh, NPSR antag)
COc1ccccc1NS(=O)(=O)c1ccc(O)c(NC(=S)NCC2CCCO2)c1 (centres undefined)	none (no result: IMPase Li cell, IMPase cell inh)
c1ccc(-c2nnc(-c3ccccn3)nc2NC2CCCCC2)cc1	NPSR antag 10µM
CSc1nc2cc(Oc3cccc(Cl)c3Cl)c(Cl)cc2[nH]1	NPSR antag 12.6µM (no result: IMPase Li cell, IMPase cell inh)
Cn1nc(-c2ccc(Cl)cc2)c2cc(C(=O)NCCCN3CCCC3)sc21	NPSR antag 10µM
COc1ccc(S(=O)(=O)N2CCOC2CNC(=O)C(=O)NCc2ccco2)cc1OC (centres undefined)	none (no result: IMPase Li cell, IMPase cell inh)
O=C(CSc1ncnc2c1oc1ccccc12)c1cccs1	IMPase Li cell 12.6µM, IMPase cell inh inconclusive
Cc1ccc2c(c1)N[C@H](c1ccc(C(=O)O)cc1)c1cccn1-2	none (no result: IMPase cell inh, NPSR antag)
C=CCOc1ccc(/C(O)=C2\C(=O)C(=O)N(CCCOC)C2c2ccncc2)cc1 (centres undefined)	IMPase Li cell inconclusive
c1ccc(-c2nnc3sc(-c4ccncc4)nn23)cc1	none
CCOC(=O)c1[nH]c2c(c1Cc1ccccc1)C(=O)CC(c1ccc(OC)cc1)C2 (centres undefined)	none (no result: IMPase Li cell, NPSR antag)
Cc1ccc(-n2c(Cl)c(Cl)nc(Cl)c2=O)cc1	NPSR antag 10µM (no result: IMPase cell inh)
O=C(Oc1ccccc1)N1CCC2(CCCN(c3ncccn3)C2)CC1	none (no result: IMPase cell inh, NPSR antag)
CC1(C)S[C@@H]2[C@H](NC(=O)COc3ccccc3)C(=O)N2[C@H]1C(=O)O (tested in a mixture with another compound)	none (no result: NPSR antag)
O=C(Nc1ccc(Oc2ccccc2)cc1)C1CCN(c2c3c(nc4ncnn24)CCC3)CC1	NPSR antag 12.6µM
CCCCNC(=O)c1cc2c(-c3ccc(Cl)cc3)nn(C)c2s1	none
CC1CCCCC1NCC(=O)NCc1ccc(F)cc1 (centres undefined)	none (no result: IMPase cell inh)
N=c1nc(N)nc(N)n1-c1ccc(S(N)(=O)=O)cc1	none (no result: IMPase cell inh, NPSR antag)
CC(NC(=O)c1cnccn1)c1ccc(S(N)(=O)=O)cc1 (centres undefined)	none (no result: IMPase Li cell, IMPase cell inh)
COc1ccc(/C=N/NC(=O)C(=O)/C=C2\NC3(CCCC3)Cc3ccccc32)cc1	none
OC[C@@H]1O[C@@H](n2cnc3c(NC4CCCC4)ncnc32)[C@@H](O)[C@H]1O	none (no result: IMPase Li cell, NPSR antag)
O=C(CN1CCN(c2ccccc2)CC1)Nc1nnc(-c2ccccc2)s1	none
CCCC(=NCCc1c(C)[nH]c2ccccc12)C1=C(O)CC(c2ccccc2)CC1=O (centres undefined)	none (no result: IMPase cell inh)
CCc1ccc2[nH]c(C(=O)Nc3ccc4c(c3)OCO4)cc2c1	none (no result: IMPase Li cell, IMPase cell inh)
COc1ccc2c(c1)C(c1ccccc1C)CC(=O)O2 (centres undefined)	none (no result: IMPase cell inh, NPSR antag)
CN(C)c1ccc(-c2cncnc2Nc2ccc(F)cc2)cc1	none (no result: IMPase cell inh, NPSR antag)
O=C(Nc1ccc2c(c1)CCC2)C1CCN(c2c3c(nc4ncnn24)CCC3)CC1	none
CCOC(=O)C(C(=O)OCC)c1cc(Br)c2noc3c2c1C(=O)c1ccccc1-3	NPSR antag 3.98µM
O=C(CSc1ncnc2c1oc1ccccc12)OCc1ccccc1	NPSR antag inconclusive
COc1ccc2cc(C#N)c(SCC(=O)NNC(=O)Cc3ccccc3)nc2c1	IMPase Li cell inconclusive
Oc1c(Cl)cc(C(c2cc(Cl)c(O)c(Cl)c2)C(c2cc(Cl)c(O)c(Cl)c2)c2cc(Cl)c(O)c(Cl)c2)cc1Cl	none (no result: IMPase cell inh, NPSR antag)
Nc1nc(Cc2ccccc2)nc(Cc2ccccc2)c1-c1ccccc1	none (no result: IMPase cell inh, NPSR antag)
